These results are taken from publication PMC4336329 (PLoS ONE, 2015).

In all, about 310,000 compounds went through this assay and about 14,000 (4.5%) showed an effect of 50% or more. The effect is printed as a negative number. The entries come from a sample that favours strong results as a whole.
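Further: peak tail current of the secondary pulse compared with the same well before compound.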

human ether-à-go-go-related gene (hERG) potassium channel, sequence (Q12809 whole entry, looked up): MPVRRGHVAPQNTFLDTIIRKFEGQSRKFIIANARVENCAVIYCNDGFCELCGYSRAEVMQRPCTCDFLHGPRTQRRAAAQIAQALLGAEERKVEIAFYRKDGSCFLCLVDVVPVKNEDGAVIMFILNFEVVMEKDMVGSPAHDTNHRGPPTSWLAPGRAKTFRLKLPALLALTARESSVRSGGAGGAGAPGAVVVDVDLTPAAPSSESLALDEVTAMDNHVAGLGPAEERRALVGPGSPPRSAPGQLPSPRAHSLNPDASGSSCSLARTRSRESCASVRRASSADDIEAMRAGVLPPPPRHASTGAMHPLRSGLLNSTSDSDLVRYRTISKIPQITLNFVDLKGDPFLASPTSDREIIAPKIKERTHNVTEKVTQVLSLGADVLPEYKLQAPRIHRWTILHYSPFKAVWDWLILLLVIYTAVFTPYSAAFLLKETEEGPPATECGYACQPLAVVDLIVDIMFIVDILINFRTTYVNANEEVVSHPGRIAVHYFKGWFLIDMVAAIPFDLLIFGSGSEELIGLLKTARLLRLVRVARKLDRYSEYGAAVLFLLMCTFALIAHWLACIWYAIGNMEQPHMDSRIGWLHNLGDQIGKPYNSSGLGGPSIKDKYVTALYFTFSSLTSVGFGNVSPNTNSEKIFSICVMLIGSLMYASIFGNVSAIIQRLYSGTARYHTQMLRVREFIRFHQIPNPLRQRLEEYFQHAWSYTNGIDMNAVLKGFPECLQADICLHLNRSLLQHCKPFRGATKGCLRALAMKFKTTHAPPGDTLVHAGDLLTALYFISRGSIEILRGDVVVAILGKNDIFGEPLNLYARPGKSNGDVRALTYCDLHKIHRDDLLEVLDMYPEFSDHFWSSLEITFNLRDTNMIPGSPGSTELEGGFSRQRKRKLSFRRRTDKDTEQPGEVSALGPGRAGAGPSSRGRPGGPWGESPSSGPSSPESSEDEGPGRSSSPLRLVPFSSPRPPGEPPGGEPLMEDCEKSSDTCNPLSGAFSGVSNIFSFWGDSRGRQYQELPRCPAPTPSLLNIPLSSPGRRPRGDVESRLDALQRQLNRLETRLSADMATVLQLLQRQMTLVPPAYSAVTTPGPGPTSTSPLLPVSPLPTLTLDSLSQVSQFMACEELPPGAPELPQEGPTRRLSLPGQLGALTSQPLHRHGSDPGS

The test has as its target human ether-à-go-go-related gene (hERG) potassium channel (human, UniProt Q12809). As to the kind of experiment: primary screen, population patch clamp on CHO cells stably expressing hERG; higher = less effect of the substance.
With `CN1CCN(c2ccc(NC(=S)NC(=O)c3cccc4ccccc34)cc2)CC1`, the “hERG current change (%, negative = inhibition) at 10uM” value is given as -51%.

Regarding `O=C(C(=O)N1CCOCC1)c1c[nH]c2ccccc12`, the “hERG current change (%, negative = inhibition) at 10uM” value was 18.3%. Regarding `CCOC(=O)C1(CCCc2ccccc2)CCN(C(=O)Cc2nonc2C)CC1`, the “hERG current change (%, negative = inhibition) at 10uM” value is listed as -51.3%. For `COc1ccc(CCNC(=O)c2ccc3nc(-c4ccco4)c(-c4ccco4)nc3c2)cc1OC` the value was -0.346%. The figure for `O=C(NCC1CCCO1)c1cc(-c2ccncc2)nc2ccc(S(=O)(=O)N3CCOCC3)cc12` (stereo not shown) is -24.5%; for `CCn1c(SCC(=O)Nc2c(C)n(C)n(-c3ccccc3)c2=O)nc2c1c(=O)n(C)c(=O)n2C` it is 18.2%. As for `N#C/C(=C\c1ccccc1)C(=O)NC1CC1`, the “hERG current change (%, negative = inhibition) at 10uM” value turned out to be 11.3%. Turning to `CCOC(=O)c1ccc(N=C2C(=S)N(c3ccc(C(=O)OCC)cc3)C(=N)N2/N=C/c2ccccc2)cc1`, the “hERG current change (%, negative = inhibition) at 10uM” value is on record as -52.7%. Regarding `Cc1ccc(Nc2nc(N)nc(CSc3ncccn3)n2)cc1`, the “hERG current change (%, negative = inhibition) at 10uM” value was -18.7%.

As for `COc1cc(-c2noc(C)n2)cc(OC)c1OC`, the “hERG current change (%, negative = inhibition) at 10uM” value was 13.4%. Turning to `C=CCn1cc(C(=O)OC)c(=O)c2cc(S(=O)(=O)N3CCC(C)CC3)ccc21`, the “hERG current change (%, negative = inhibition) at 10uM” value was -39%. Regarding `Cc1cc(=O)oc2cc(OC(C)C(=O)NC3CCN(Cc4ccccc4)CC3)ccc12` (stereo not shown), the “hERG current change (%, negative = inhibition) at 10uM” value is recorded as -79.2%. As to `CCOc1ccc(CN2CCN(Cc3ccon3)CC2CCO)cc1` (stereo not shown), the “hERG current change (%, negative = inhibition) at 10uM” value is listed as -62.8%.

Regarding `O=C(O)COc1ccc(Cl)cc1Cl`, the “hERG current change (%, negative = inhibition) at 10uM” value is given as 7.53%. In the case of `COc1ccc(CN(C)C(=O)C23CC4CC(CC(C4)C2)C3)c(OC)c1`, the “hERG current change (%, negative = inhibition) at 10uM” value is -25%. Turning to `COc1cccc(OC)c1OCCOc1ccc(C(=O)c2ccccc2)cc1`, the “hERG current change (%, negative = inhibition) at 10uM” value is -4.82%. As to `Cc1cc2c(cc1S(=O)(=O)Nc1cccc(F)c1)n(C)c(=O)c(=O)n2C`, the “hERG current change (%, negative = inhibition) at 10uM” value is given as -10.9%.

`CCC(c1nnnn1Cc1ccco1)N(Cc1cc2cc(OC)ccc2[nH]c1=O)C1CCCCC1` (stereo not shown): the “hERG current change (%, negative = inhibition) at 10uM” value is reported as -6.37%. With `O=C(CCN1CCCCC1)NCC(=O)Nc1ccc(Br)cc1C(=O)c1ccccc1`, the “hERG current change (%, negative = inhibition) at 10uM” value was -77.6%. The figure for `CCN1CCN(C(CNS(=O)(=O)c2ccccc2)c2cccnc2)CC1` (stereo not shown) is -39.2%. As to `CC1CC(C)CN(CCOCCSc2ccc(Cl)cc2)C1.O=C(O)C(=O)O` (stereo not shown), the “hERG current change (%, negative = inhibition) at 10uM” value is given as -72.4%. As for `CC1(C)CC(=O)C2=C(C1)Oc1ncn(CCCO)c(=N)c1C2c1ccccc1` (stereo not shown), the “hERG current change (%, negative = inhibition) at 10uM” value is -29%. For `COc1ccc(N2CCN(S(=O)(=O)c3cc4c5c(c3)C(C)C(=O)N5CCC4)CC2)cc1` (stereo not shown), the “hERG current change (%, negative = inhibition) at 10uM” value stood at 3.36%.

Regarding `CSc1ccc(NC(=O)NCCCN2CCC(Cc3ccccc3)CC2)cc1`, the “hERG current change (%, negative = inhibition) at 10uM” value is on record as -75.9%. For the compound `COc1ccc(C(=O)NCc2nnc(SCC(=O)Nc3nnc(C)s3)o2)cc1`, the “hERG current change (%, negative = inhibition) at 10uM” value is 14.5%. Regarding `Cc1nnc(SCC2=C(C(=O)[O-])N3C(=O)C(NC(=O)Cc4ccccc4)C3SC2)s1.[Na+]` (stereo not shown), the “hERG current change (%, negative = inhibition) at 10uM” value stood at 9.74%. Turning to `COc1cc(NC(=O)CCc2nnc3ccc(N4CCCC4)nn23)cc(OC)c1OC`, the “hERG current change (%, negative = inhibition) at 10uM” value stood at 6.49%. Take `O=C1CN(C(=S)NC(=O)c2ccccc2[N+](=O)[O-])CCN1`: the “hERG current change (%, negative = inhibition) at 10uM” value was 16.9%.

For the compound `COCCCN1C(=O)C(=O)/C(=C(/O)c2ccc3c(c2)OCCO3)C1c1ccc(C(=O)OC)cc1` (stereo not shown), the “hERG current change (%, negative = inhibition) at 10uM” value is recorded as 1.43%.

Turning to `CC(C)c1csc(CN2CCN(Cc3ccccc3)C(CCO)C2)n1` (stereo not shown), the “hERG current change (%, negative = inhibition) at 10uM” value was -26.3%. For `Cc1ccc(C(=O)NCc2ccccn2)cc1S(=O)(=O)N1CCOCC1` the value was 8.99%.

`Cc1ccc(S(=O)(=O)N(C)c2c(C)ccc(S(=O)(=O)N3CCN(C=O)CC3)c2C)cc1`: the “hERG current change (%, negative = inhibition) at 10uM” value was -42.8%. As to `Cc1ccccc1N(C(=O)c1csnn1)C(C(=O)NC1CCCCC1)c1ccncc1` (stereo not shown), the “hERG current change (%, negative = inhibition) at 10uM” value is reported as 10.7%.

Regarding `O=C(c1cccs1)N1CCC(c2nc(-c3ccc(S(=O)(=O)N4CCOCC4)cc3)no2)CC1`, the “hERG current change (%, negative = inhibition) at 10uM” value is listed as -68.8%. `CCOc1ccc(C(C)=O)cc1CSc1nnc(-c2ccncc2)n1CCOC`: the “hERG current change (%, negative = inhibition) at 10uM” value is on record as -0.498%. Turning to `COc1ccc(C(=O)Nc2nnc(C)s2)cc1S(=O)(=O)N1CCOCC1`, the “hERG current change (%, negative = inhibition) at 10uM” value is on record as -14%. On to `CCOc1ccccc1C(=O)NCC(=O)N(C)Cc1cccnc1`, for which the “hERG current change (%, negative = inhibition) at 10uM” value is given as -3.07%.

For the compound `O=C(O)/C(=C\c1ccc(-c2ccccc2[N+](=O)[O-])o1)c1ccccc1`, the “hERG current change (%, negative = inhibition) at 10uM” value is 23.6%. As for `CC(=O)N1c2ccc(S(=O)(=O)NCCc3ccc(S(N)(=O)=O)cc3)cc2CC1C` (stereo not shown), the “hERG current change (%, negative = inhibition) at 10uM” value was 13%.

As for `O=C(C1=C[C@@H](c2coc3ccccc3c2=O)C[C@@H](OCc2ccc(CO)cc2)O1)N1CCN(Cc2ccc3c(c2)OCO3)CC1`, the “hERG current change (%, negative = inhibition) at 10uM” value was -66.1%. For the compound `CCOc1cc2[nH]c(=S)n(CCCC(=O)NCc3ccco3)c(=O)c2cc1OCC`, the “hERG current change (%, negative = inhibition) at 10uM” value is given as -7.08%. Turning to `CCOC(=O)C1=NN(c2ccc(F)cc2)C2=NC(C)=C(C(=O)OC)C(c3cccs3)N12` (stereo not shown), the “hERG current change (%, negative = inhibition) at 10uM” value is -2.17%. For the compound `COc1ccc(C)cc1S(=O)(=O)N(CC(=O)N1CCOCC1)c1cc(C)cc(C)c1`, the “hERG current change (%, negative = inhibition) at 10uM” value was -77.4%.
